# Assay outcomes as filed in PubChem.
# An excerpt weighted towards active compounds, which were near 12% of everything screened.
# Sfp PPTase inh – Sfp phosphopantetheinyl transferase inhibition; AID 1490; Q9F4F7; Potency, µM, for inactives: largest response in the series, negative = inhibition, actives largely listed as inhibitors; Biochemical Sfp PPTase activity, qHTS; hit rate 3.5% among 310,000;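 also: the enzyme is Sfp with the accession as filed and its product quenches rhodamine fluorescence; 0% = enzyme reaction without inhibitor and -100% = no enzyme wells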
#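 Step 1, compound plus 15 nM Sfp-PPTase, 15 min, room temperature. Step 2, add rhodamine-CoA (5 uM) and BHQ-2-YbbR (12.5 uM). Step 3, read 525/598 nm fluorescence at 0 and 30 min.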
# G9a block – inhibitors of human histone lysine methyltransferase G9a; hit rate 8.8% among 350,000; Q96KQ7; AID 504332; Potency, µM (top dose mostly 102 µM), without a hit: top-dose activity, negative = inhibition, hits mostly inhibitors; G9a H3K9 monomethylation, AlphaScreen, 2 h; also: % is scaled to controls: 0 for no effect and ±100 for the full control effect; nearly all actives have a fitted effect of over 75% in size
#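 Quantitative HTS format: methyltransferase activity on a biotin-tagged H3K9 peptide is measured by AlphaScreen, using a rabbit anti-monomethyl-H3K9 antibody with streptavidin donor and anti-IgG acceptor beads. Final levels are 20 nM enzyme, 500 nM peptide, 20 uM SAM; 2 h RT.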
# HP1b binding inh – inhibitors of HP1-beta chromodomain binding to methylated histone tails; P83916; AlphaScreen HP1-beta / biotin-H3K9me3 peptide binding; Potency, µM (top dose mostly 114 µM), for the others: at the top dose activity change, negative = inhibition, actives largely listed as inhibitors; hit rate 0.56% among 390,000; also: nearly all actives have a fitted effect of over 70% in size
#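 Compound inhibition of the preformed complex between 50 nM HP1-beta and 50 nM biotinylated H3K9me3 peptide was read by AlphaScreen. Buffer was PBS pH 7.4 with 0.01% Tween-20. Incubations ran 30 min at room temperature, with 10 ug/mL donor/acceptor beads.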
# BAZ2B inh – BAZ2B (human) inhibition. hit rate 4.4% among 360,000. AID 504333. AlphaScreen BAZ2B-H3K14Ac peptide displacement. Potency, µM (series often up to 114 µM), for the others: at the top dose activity change, negative = inhibition, usual class: inhibitors; also: % is scaled to controls: 0 for no effect and ±100 for the full control effect; nearly all actives have a fitted effect of over 60% in size
#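 AlphaScreen displacement: compounds (up to 110uM) incubated 30 min at room temperature with a preformed 50 nM BAZ2B/50 nM biotinylated H3K14Ac peptide complex in PBS pH 7.4 with Tween-20. Donor and acceptor beads at 10 ug/mL final added, 20 min light-protected before reading.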
# JMJD2A Tudor – blocks the human JMJD2A Tudor domain; O75164; AlphaScreen JMJD2A-Tudor / H3K4me3 peptide binding; Potency, µM (top dose mostly 114 µM), for the others: at the highest dose activity change, negative = inhibition, actives largely listed as inhibitors; hit rate 4.4% among 390,000; AID 504339; also: % is scaled to controls: 0 for no effect and ±100 for the full control effect; nearly all actives have a fitted effect of over 50% in size
# Target sequence (O75164 whole entry, looked up, the tested form may be a part): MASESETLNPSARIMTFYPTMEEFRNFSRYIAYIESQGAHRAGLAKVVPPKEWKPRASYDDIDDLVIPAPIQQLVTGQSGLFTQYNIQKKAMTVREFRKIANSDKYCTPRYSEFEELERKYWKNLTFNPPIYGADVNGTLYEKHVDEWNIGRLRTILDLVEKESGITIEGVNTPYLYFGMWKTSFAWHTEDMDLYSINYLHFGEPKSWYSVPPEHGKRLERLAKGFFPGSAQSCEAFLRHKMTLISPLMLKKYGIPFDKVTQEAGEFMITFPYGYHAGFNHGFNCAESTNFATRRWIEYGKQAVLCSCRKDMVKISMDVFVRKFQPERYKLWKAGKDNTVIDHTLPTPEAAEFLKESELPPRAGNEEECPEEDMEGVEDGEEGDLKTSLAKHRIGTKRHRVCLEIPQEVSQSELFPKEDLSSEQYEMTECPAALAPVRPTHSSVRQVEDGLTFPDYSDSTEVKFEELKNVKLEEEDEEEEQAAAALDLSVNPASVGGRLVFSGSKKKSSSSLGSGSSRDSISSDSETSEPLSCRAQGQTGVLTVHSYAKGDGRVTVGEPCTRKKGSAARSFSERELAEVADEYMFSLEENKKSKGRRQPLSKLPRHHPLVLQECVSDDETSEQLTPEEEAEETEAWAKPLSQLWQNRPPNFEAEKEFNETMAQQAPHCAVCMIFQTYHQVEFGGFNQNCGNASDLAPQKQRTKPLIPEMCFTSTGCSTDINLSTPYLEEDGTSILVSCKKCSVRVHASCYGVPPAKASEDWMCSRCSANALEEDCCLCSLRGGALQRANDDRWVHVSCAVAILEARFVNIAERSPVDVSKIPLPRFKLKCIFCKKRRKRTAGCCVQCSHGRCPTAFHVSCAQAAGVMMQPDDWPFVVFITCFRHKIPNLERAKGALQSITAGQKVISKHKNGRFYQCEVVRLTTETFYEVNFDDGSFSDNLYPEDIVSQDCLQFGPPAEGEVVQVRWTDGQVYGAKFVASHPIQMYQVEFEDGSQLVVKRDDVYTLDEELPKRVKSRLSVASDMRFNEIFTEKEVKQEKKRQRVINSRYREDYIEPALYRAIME
# * hit, by the source's call; ? = inconclusive; . = no result shown; ! = a repeat was not active; [ ] = remark or other dose. Calls follow the shape of the dose curve; as a rule, active = well fitted curve in the direction sought with a large enough effect; inconclusive = small, poorly fitted or top-dose-only effect, or another doubt; inactive = no such curve, though single readings can be large; an effect the other way counts as inactive or inconclusive. Potency is read from the fitted curve at half-maximal effect.
SMILES,Sfp PPTase inh,G9a block,HP1b binding inh,BAZ2B inh,JMJD2A Tudor
O=c1cccc2n1CC1CC2CN2CCCCC12 (stereo not drawn),17%,.,.,.,.
S=C=NCc1ccccc1,5%,-34%[2.33 µM],.,.,.
CC(=O)C1=C(O)C2C3c4c[nH]c5cccc(c45)CC3C(C)(C)N2C1=O (stereo not drawn),3%,.,.,.,.
CC[N+](C)(CC)CCOC(=O)C(O)(c1ccccc1)c1ccccc1,16%,-37%[12.7 µM],.,.,.
Clc1ccc(OCCCN2CCCC2)cc1Cl,7%,10µM*,?,?,4µM*
N#CC(C#N)=Cc1ccc(O)cc1,22µM*!,.,.,.,.
CN1CCc2nc(SCc3ccccc3Br)c(C#N)cc2C1,-23%,18µM*,40%,-33%,?
CCN(CC)P(=O)(Nc1ccc([N+](=O)[O-])cc1)c1c(C)nn(CCC#N)c1NC(=O)c1ccc(Cl)cc1Cl (stereo not drawn),11%,-4%,13%,?,-8%
CC(C)(C)OC(=O)NNC(=S)NC1CCCCC1,11%,25µM*,29%,-16%,-3%
CCOc1ccccc1-n1c(O)c(C=Nc2ccc(N(CC)CC)cc2)c(=O)[nH]c1=O,-28%,50µM*,-21%,?,?
O=c1[nH]c(=O)n(CCC2=CCCCC2)c(O)c1C=NCc1cccnc1,-2%,50µM*,26%,-1%,-4%
CC[C@@]1(O)C(=O)OCc2c1cc1n(c2=O)Cc2cc3c(O)cccc3nc2-1,?,2.5µM*,.,.,.
CCC1(CC)CCNC1=O,-3%,.,.,.,.
Cc1cc(-c2n[nH]c(=S)n2CC(C)C)cs1,2%,3.2µM*,?,-5%,5.6µM*
C=CCN1C(=O)/C(=C/c2cccs2)C(=O)NC1=S,20µM*,8.9µM*,-7%,?,79µM*
COc1ccccc1CNCc1cc(OC)c(OC)cc1OC,13%,3.2µM*,?,50µM*,2.5µM*
CCOC(=O)c1ccc(NC(=O)CSc2cc(=O)n(CC)c3ccccc23)cc1,.,?,-6%,6%,-3%
CCCn1c(C)c(C(=O)c2cccc3ccccc23)c2ccccc21,-15%,-34%[59 µM],29%,-4%,-18%
O=C(O)CCn1cc(C=C2C(=O)NC(=S)NC2=O)c(-c2ccccc2)n1,14µM*,.,-17%,79µM*,13µM*
CC/C(=N\Nc1ccccc1)c1c(O)n(C)c(=O)n(C)c1=O,?,22µM*,24%,-30%,-18%
COC(=O)C(O)(c1ccc(NC(=S)NC(=O)c2ccc(Cl)cc2Cl)c(C)c1)C(F)(F)F (stereo not drawn),-27%,1%[59 µM],-20%,-35%,79µM*
N#C/C(=C\c1ccc(O)cc1)C(=O)O (tested in a mixture with another compound),.,.,10%,.,-14%
Oc1cc2c(cc1O)[C@H]1c3ccccc3CN[C@H]1CC2,40µM*,1.4µM*,.,.,.
O=c1cccc2n1CC1CC2CN(Cc2c(F)cccc2Cl)C1 (stereo not drawn),12%,45µM*,13%,?,56µM*
CCN1C(=O)C(=C/C=C/c2ccco2)C(=O)N(CC)C1=S,40µM*,13µM*,?,45µM*,50µM*
SMILES,Sfp PPTase inh,G9a block,HP1b binding inh,BAZ2B inh,JMJD2A Tudor
COc1ccccc1OCC(=O)N1CCCC(N(C)Cc2ccccc2)C1 (stereo not drawn),5%,.,45%,-5%,-12%
CSC(=S)NCc1c[nH]c2ccccc12,-19%,1%[59 µM],.,.,.
COC1=CC2C3Cc4ccc(OC)c(O)c4[C@]2(CCN3C)CC1=O (stereo partly drawn),-1%,-39%[2.33 µM],.,.,.
COc1ccc2[nH]cc(CCN=C(N)N)c2c1,6%,?,32%,?,-7%
O=C1C(=Cc2ccccc2)N2CCC1CC2,.,.,33%,.,-8%
COc1ccc(N2CCN(Cc3nc4ccccc4[nH]3)CC2)cc1,16%,32µM*,16%,-26%,-34%
C=CCn1c(O)c(C=Nc2ccc(Cc3ccncc3)cc2)c(=O)[nH]c1=S,-24%,31%[0.501 µM],48%,?,?
CCCOc1ccc(C(=O)NC(=S)N2C[C@H]3C[C@H](C2)c2cccc(=O)n2C3)cc1,45µM*,11µM*,-15%,-10%,?
CC(=O)c1ccc2c(c1)C1C(Cl)C(Sc3ccccc3[N+](=O)[O-])CC1C(C(=O)O)N2 (stereo not drawn),56µM*,7.9µM*,?,10µM*,35µM*
CN1C(=O)C(=Cc2ccccc2OS(=O)(=O)c2ccccc2)C(=O)N(C)C1=O,35µM*,.,51%,?,-31%
O=C(c1ccccc1Cl)N1CCC(c2nc3ccccc3s2)CC1,.,10%[59 µM],43%,-18%,-8%
CN1CCc2cc3c(cc2[C@@H]1[C@@H]1OC(=O)c2c1ccc1c2OCO1)OCO3,3%,23%[21.5 µM],.,.,.
O=C1NC(=O)N(c2ccc3c(c2)OCO3)C(=O)/C1=C/c1ccc(N2CCCCC2)o1,-9%,50µM*,25%,-36%,-3%
O=C(N/N=C1/CN2CCC1CC2)c1cccc(O)c1,-16%,10µM*,2%,?,45µM*
CN(C)c1ccc(Cc2ccc(N(C)C)cc2)cc1,.,.,20µM*,.,25µM*
O=C(O)c1ccccc1SSc1ccccc1C(=O)O,?,28µM*,56%,-4%,2%
COC(=O)C12C/C=C\Cc3ccccc3[C@@H]1CNC2=O (stereo partly drawn),-22%,.,.,.,.
CC(=NNC(=S)N1CC2CCC(CC2)C1)c1nccs1,.,.,?,.,20µM*
Cc1ccc(N2CCN(C(=O)c3cn(CC4CCCCC4)nn3)C(C)C2)cc1 (stereo not drawn),.,.,3%,.,?
COc1cc(/C=C/C(=O)c2c(O)n(CCc3ccccc3)c(=O)[nH]c2=O)ccc1O,-18%,45µM*,16%,11%,-9%
COc1ccc2c(c1)CC1(CN2C)C(=O)NC(=O)N(CCc2ccccc2)C1=O (stereo not drawn),-6%,11µM*,38%,?,-32%
Cc1cc(C(=O)C[N+]23CCN(CC2)CC3)c(C)n1-c1ccc(Br)cc1,4%,?,4%,79µM*,-19%
CN(C)C(=O)Oc1ccc(Cl)c2cccnc12,24%,-5%[59 µM],39%,-12%,8%
CC1CC(OP(O)(=S)c2ccc(N(C)C)cc2NC(=O)c2cccs2)CC(C)(C)C1 (stereo not drawn),10µM*,4µM*,?,50µM*,56µM*
COc1ccc(N2C(=O)NC(=O)/C(=C\c3ccc([N+](=O)[O-])s3)C2=O)cc1,40µM*,7.9µM*,22µM*,32µM*,22µM*
